Data taken from PubChem BioAssay AID1892 (NMMLSC, 2009).
About 140 (2.4%) of roughly 5,900 compounds were called active. Rule as the data show it: active = binding response below about 16% or above about 210%; inactive = in between. Many of the other results were omitted from the sample, so actives are more common in it than they were.

Each compound was assayed against Mitogen-activated protein kinase kinase kinase 2 (Homo sapiens) (UniProt Q9Y2U5) (assay: modulators of MEK5 binding to wildtype MEKK2, confirmation, biochemical, single concentration, multiplex bead flow cytometry (AID 1892)). Details: Alexa488-MEK5 binding to MEKK2 WT, at 10 µM, actives lie on both sides.

Row | SMILES | binding response (% of control)
1 | N/C(=N\OS(=O)(=O)c1cccc([N+](=O)[O-])c1)c1ccncc1 | 103% (inactive)
2 | FC(F)(F)c1cccc(N/N=C/c2ccccc2)c1 | 151% (inactive)
3 | CC(C)CC(=O)NC(=S)NCc1ccccc1 | 98% (inactive)
4 | O=C(c1cnn(-c2ccc(Cl)cc2)c1)c1ccccc1O | 112% (inactive)
5 | COC(=O)C1=NN(c2ccccc2)C2C(=O)N(c3ccccc3OC)C(=O)C12 (stereo unspecified) | 97% (inactive)
6 | CC(C)(C)NC(=O)Cn1cnc([N+](=O)[O-])n1 | 96% (inactive)
7 | C#CCOCCOCCOCCNc1nc(N2CCN(C(=O)[C@H](CCCCN)n3cc([C@@H](N)C(C)CC)nn3)CC2)nc(N2CCN(C(=O)[C@H](Cc3ccc(O)cc3)n3cc([C@@H](N)C(C)CC)nn3)CC2)n1 (stereo partly specified) | 183% (inactive)
8 | CCCCOC(=O)c1ccc(N2C(=O)CC(N3CCN(C/C=C/c4ccccc4)CC3)C2=O)cc1 (stereo unspecified) | 124% (inactive)
9 | Cc1ccc(CNC(=O)Cn2c(=O)c3sccc3n(Cc3cccc([N+](=O)[O-])c3)c2=O)cc1 | 103% (inactive)
10 | COc1ccc(CNC(=O)C2CCN(S(C)(=O)=O)CC2)cc1 | 103% (inactive)
11 | Cc1cccc(OCCNC(=O)CSc2ccc(C(F)(F)F)cc2[N+](=O)[O-])c1 | 104% (inactive)
12 | O=c1[nH]c(=S)[nH]c2[nH]c(=S)[nH]c12 | 101% (inactive)
13 | O=C(O)c1cccnc1NC1CCCC1 | 109% (inactive)
14 | O=C(c1ccco1)N1CCN(c2cccc(Cl)c2)CC1 | 93% (inactive)
15 | CC(C)CC(=O)NC(=S)Nc1cc(C(=O)O)ccc1Cl | 102% (inactive)
16 | Cc1ccc(N2C(=O)CC(N3CCSCC3)C2=O)c(C)c1 (stereo unspecified) | 103% (inactive)
17 | CNC(=O)/C(=C\C=C\c1ccccc1)NC(=O)c1ccc([N+](=O)[O-])cc1 | 99% (inactive)
18 | COc1ccccc1N1CCN(CCCCOc2ccc(F)cc2)CC1 | 109% (inactive)
19 | COC(=O)c1cc(NC(=O)c2cc(C(C)(C)C)nn2Cc2cccc(C)c2)ccc1N1CCOCC1 | 102% (inactive)
20 | CN(c1ccccc1)c1ccc(/C=c2\s/c(=C(/C#N)C(=O)C(C)(C)C)n(Cc3ccco3)c2=O)cc1 | 73% (inactive)
21 | COc1ccccc1NC(=S)N1CCN(c2ccc(F)cc2)CC1 | 100% (inactive)
22 | Cc1noc(C)c1S(=O)(=O)N(C)Cc1ccccc1 | 105% (inactive)
23 | O=C(O)c1cc(Cl)c(Cl)cc1C(=O)Nc1cccc2ncccc12 | 99% (inactive)

Row | SMILES | binding response (% of control)
24 | CCCCNC(=O)N1CCCC(N(C)CCc2ccc(OC)c(OC)c2)C1 (stereo unspecified) | 103% (inactive)
25 | Cc1nn(-c2ccccc2)c(NC(=O)c2cccs2)c(-c2ccc(Cl)cc2)c1=O | 101% (inactive)
26 | COc1ccc(CCn2c(NN=C3CCCC3)nc3c2c(=O)[nH]c(=O)n3C)cc1 | 102% (inactive)
27 | CC(=O)Nc1ccc(N2CCOCC2)c(C(=O)Nc2cccc(C)c2)c1 | 102% (inactive)
28 | COc1cccc(NC(=S)NCCCN2CCOCC2)c1 | 109% (inactive)
29 | O=C(Cc1cccc2ccccc12)Nc1ccc2oc(-c3ccccc3)nc2c1 | 115% (inactive)
30 | CC(C)(C)NC(=O)c1cccc(NC(=O)Cc2ccc(Br)cc2)c1 | 100% (inactive)
31 | Cc1[nH]c2ccc(S(N)(=O)=O)cc2c1C | 97% (inactive)
32 | O=C1NCC(=O)N(Cc2ccccc2)/C1=C/c1ccccc1 | 75% (inactive)
33 | O=C(O)/C(=C/c1cccnc1)NC(=O)c1ccccc1 | 103% (inactive)
34 | Cc1ccc(S(=O)(=O)/N=S(\C)C(C)C)cc1 (stereo unspecified) | 101% (inactive)
35 | COc1cc(C)nc(N2CCCC(C(=O)NCC(C)C)C2)n1 (stereo unspecified) | 97% (inactive)
36 | Cc1ccc(C)c(CN2CCC(CNC(=O)Nc3ccc(C)c(F)c3)CC2)c1 | 146% (inactive)
37 | Cn1c(C(=O)NCCCN2CCCCC2)cc2sccc21 | 119% (inactive)
38 | CCN1CCN(c2nc(Nc3cc(OC)ccc3OC)nc(Nc3cc(OC)ccc3OC)n2)CC1 | 148% (inactive)
39 | CCOc1ccc(NC(=O)Nc2cc(C)ccc2OC)cc1 | 106% (inactive)
40 | C[N+](C)(C)CCNC(=O)c1c(O)c2c([nH]c1=O)CCCC2 | 101% (inactive)
41 | Cc1cc(Cl)ccc1OCc1nc(-c2ccncc2)no1 | 80% (inactive)
42 | CNC(C)C#Cc1ccc2sc3cc(OC)c(OC)cc3c(=O)c2c1 (stereo unspecified) | 128% (inactive)
43 | CSCC[C@H](NC(=O)CCCn1nnc2ccccc2c1=O)C(=O)O | 105% (inactive)
44 | O=C(NCCCN1CCCCCC1)c1ccc(N2CCCC2=O)cc1 | 156% (inactive)
45 | CN1CCN(/N=C/c2ccc(C#N)cc2)CC1 | 92% (inactive)
46 | N=C(N)SCc1cccc2ccccc12 | 105% (inactive)

Row | SMILES | binding response (% of control)
47 | O=C(/C=C/Nc1ccccc1)c1cnc(-c2ccccc2)s1 | 107% (inactive)
48 | CCN1CCN(CCNC(=O)c2ccc(/C=C3/Sc4ccccc4N(Cc4cccc(C)c4)C3=O)cc2)CC1 | 236% (active)
49 | NC(N)=N/N=C/c1ccc(OCc2ccc(Cl)cc2Cl)cc1 | 234% (active)
50 | CC1(C)Cc2cccc(OCC(=O)N3CCN(c4ccc([N+](=O)[O-])cc4)CC3)c2O1 | 99% (inactive)
51 | C=C(C)C1CC=C(C)/C(=N\NC(=O)CNc2ccccc2OC)C1 (stereo unspecified) | 107% (inactive)
52 | Cc1c(-c2ccccc2)cn2c1-c1ccc(C)n1CC2 | 93% (inactive)
53 | CCc1nnc(NC(=O)c2sc3nc(C)cc(COC)c3c2N)s1 | 107% (inactive)
54 | CCN1CCN(c2ccc(S(=O)(=O)N3CCCCC3)cc2NC(=O)Cc2c(Cl)cccc2Cl)CC1 | 125% (inactive)
55 | COc1cccc(C2CC(c3ccccc3)=NN2S(=O)(=O)c2ccccc2)c1OC (stereo unspecified) | 98% (inactive)
56 | COc1ccc(N2CCN(Cc3nnc(-c4ccccc4)o3)CC2)cc1 | 94% (inactive)
57 | Cc1cnc(NC(=O)Cn2cnc3c2c(=O)n(C)c(=O)n3C)s1 | 96% (inactive)
58 | COC(=O)c1c(NC(=O)COC(=O)[C@@H](NS(=O)(=O)c2ccccc2)C(C)C)sc2c1CCC2 | 96% (inactive)
59 | O=C(COC(=O)CNC(=O)c1ccco1)Nc1ccc(F)cc1 | 98% (inactive)
60 | O=C(Nc1ccc2ccccc2c1)Nc1ccc2snnc2c1 | 155% (inactive)
61 | O=C(OCc1cc(Cl)ccc1OC(F)F)c1cccnc1 | 95% (inactive)
62 | C=CCN(CC=C)S(=O)(=O)c1ccc(C(=O)Nc2sc3c(c2C(N)=O)CCCCC3)cc1 | 99% (inactive)
63 | Cc1no[n+]([O-])c1COc1ccccc1/C=C1\NC(=S)NC1=O | 99% (inactive)
64 | CCC(C)OC(=O)C(C)Oc1ccc(-c2ccccc2)cc1 (stereo unspecified) | 106% (inactive)
65 | Cc1ccccc1C(=O)NNC(=O)CN1C(=O)c2ccccc2C1=O | 92% (inactive)
66 | Cc1ccc(Nc2nc(CSc3nnc(-c4ccncc4)n3-c3ccccc3C)cs2)cc1 | 101% (inactive)
67 | CCOC(=O)c1cc2occc2n1CC(=O)N1CCN(C(=O)c2ccco2)CC1 | 92% (inactive)
68 | CCOC(=O)/C(C#N)=C/c1ccc(OCC(=O)Nc2ccccc2)c(OC)c1 | 103% (inactive)
69 | CCOC(=O)c1c(NC(=O)c2ccc(S(=O)(=O)N(C)CC3CCCO3)cc2)sc2c1CC(C)(C)NC2(C)C (stereo unspecified) | 121% (inactive)

Row | SMILES | binding response (% of control)
70 | C=CCN1C=C2C(=O)C(C)(OC(=O)CCc3ccccc3)C(=O)C=C2C=C1c1ccc(C#N)cc1 (stereo unspecified) | 98% (inactive)
71 | CC(=O)N1CCN(S(=O)(=O)c2ccc(C)c([N+](=O)[O-])c2)C1C(C)C (stereo unspecified) | 97% (inactive)
72 | Cc1ccccc1CCN(CC(=O)NC1CCCCC1)C(=O)c1csnn1 | 96% (inactive)
73 | CCn1c(NC(=O)c2ccccc2)c(-c2cccs2)c(=O)c2ccccc21 | 102% (inactive)
74 | CCN(CC)CCC(c1ccc2c(c1)OCO2)c1c(OC)cc(OC)c2c(-c3ccccc3)cc(=O)oc12 (stereo unspecified) | 134% (inactive)
75 | CCCCN1C(=O)/C(=C(/C#N)C(N)=O)c2ccccc21 | 102% (inactive)
76 | O=C1Nc2ccc(Br)cc2/C1=N/N=C/C1=C(N2CCOCC2)C(=C\c2ccccc2)/CC1 | 47% (inactive)
77 | Cc1ccccc1-c1ccc(Nc2ccc(C(=O)N3CCOCC3)cc2)nn1 | 103% (inactive)
78 | Cc1c(S(=O)(=O)NCc2ccccc2)c(=O)n(C)c(=O)n1C | 102% (inactive)
79 | O=C(O)/C=C\C(=O)Nc1ccc(OCc2ccccc2)cc1 | 102% (inactive)
80 | COc1cc2c(cc1OC)CN(C(=O)c1ccc(S(=O)(=O)N3CCCCCC3)cc1)CC2 | 97% (inactive)
81 | CC(C)c1ccc(C(=O)NCCCc2ccccc2)cc1 | 94% (inactive)
82 | O=c1c2ccccc2c(-c2ccccc2)nn1Cc1ccccc1 | 100% (inactive)
83 | c1ccc2c(c1)C(=NC1CCCCC1)NC2=NC1CCCCC1 | 125% (inactive)
84 | COCCN1C=C2C(=O)C(C)(OC(=O)C3CCCC3)C(=O)C=C2C=C1c1ccsc1 (stereo unspecified) | 96% (inactive)
85 | O=C(NC1CCN(Cc2ccccc2)CC1)c1ccc(Oc2cc(Cl)cc(Cl)c2)o1 | 138% (inactive)
86 | CN(C)CCCNC(=S)N1CCN(c2nc(-c3ccccc3)cs2)CC1 | 108% (inactive)
87 | Cn1c(=NC(=O)CSCC(=O)N2CCOCC2)sc2ccccc21 | 90% (inactive)
88 | CCC(=C/c1sc2ccc3ccccc3c2[n+]1C)/C=C1\Sc2ccc3ccccc3c2N1C | 13% [inhibitor] (active)
89 | CC(C)(C)c1nnc(NC(=O)C2c3ccccc3Oc3ccccc32)s1 | 93% (inactive)
90 | Cc1cccc(CSc2nnc(C)c(=O)n2N)c1 | 100% (inactive)
91 | Cc1onc(-c2ccccc2Cl)c1C(=O)OCC(=O)c1ccccc1 | 94% (inactive)
